# Several values for one entry are separate records, joined by “and”; a condition that tells them apart may be missing. Identical values can stand only once. Activity calls are given as the source filed them.
# Assays:
# [1] = compound effects on lung adenocarcinoma cell viability – A549, calcein-AM fluorescence, 48 h, basal, profiling panel (AID 1162); settings: higher = more signal
# [2] = compound effects on differentiated 3T3-L1 adipocyte viability – cell-based, 3T3-L1 adipocytes, calcein-AM fluorescence, 48 h, basal, profiling panel (AID 1163); settings: 3T3-L1 adipocytes viability, higher = more signal
# [3] = compound effects on hepatocellular carcinoma cell viability – HepG2, calcein-AM fluorescence, 48 h, basal, profiling panel (AID 1164); settings: higher = more signal
# [4] = compound effects on multiple myeloma cell viability – MM1S, calcein-AM fluorescence, 48 h, basal, profiling panel (AID 1165); settings: higher = more signal;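 also: viability of MM1S multiple myeloma cells under basal unstimulated conditions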
# [5] = calcein-AM signal in unstimulated myeloma cells – cell-based, calcein-AM fluorescence, 48 h, PK04 Diversity Set, profiling panel (AID 1166); settings: RPMI8226 myeloma viability, higher = more signal;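 also: cells grown under basal conditions without added stimulus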
# [6] = JC-1 mitochondrial signal, unstimulated HepG2 cells – cell-based, JC-1 fluorescence, 24 h, 100 nL compound, profiling panel (AID 1167); settings: HepG2 mitochondrial potential, higher = more signal
# [7] = JC-1 mitochondrial signal, unstimulated adipocytes – cell-based, JC-1 fluorescence, 3T3-L1 adipocytes, 24 h, 100 nL compound, profiling panel (AID 1168); settings: JC-1 mitochondrial fluorescence, higher = more signal, called active from +8 up or from −8 down
# [8] = JC-1 mitochondrial signal, unstimulated myeloma cells – cell-based, JC-1 fluorescence, RPMI8226, 24 h, 100 nL compound, profiling panel (AID 1169); settings: JC-1 mitochondrial potential fluorescence, higher = more signal
# [9] = JC-1 mitochondrial signal, unstimulated MM1S myeloma – cell-based, JC-1 fluorescence, 24 h, 100 nL compound, profiling panel (AID 1170); settings: MM1S mitochondrial potential, higher = more signal
# [10] = resazurin metabolic signal in A549 cells – cell-based, resazurin fluorescence, 24 h, PK04 Diversity Set, profiling panel (AID 1171); settings: A549 viability, higher = more signal, called active from +8 up or from −8 down
# Also: test concentration not given here.
smiles,measurement,setting,value
Cc1ccc(S(=O)(=O)N[C@@H]2COC(=O)CC=C[C@@H](C)[C@@H]3C=C[C@H](O)[C@@H](COC(=O)CC=C[C@H]2C)O3)cc1,z-score,[1],0.616 and -0.418
same,z-score,[2],-0.347 and -0.476
same,z-score,[3],0.664 and -1.95
same,z-score,[4],0.0847 and -1.25
same,z-score,[5],0.0913 and -0.776
same,z-score,[6],-0.0139 and 0.344
same,z-score,[7],-0.0698 (inactive) and 0.134 (inactive)
same,z-score,[8],-0.858 and 1.11
same,z-score,[9],1.32 and -1.69
same,z-score,[10],0.0086 (inactive) and 0.658 (inactive)
O=C1[C@H]2[C@H]3[C@H](O)[C@H](O)CC(=NOCc4ccccc4)[C@H]3CC[C@H]2C(=O)N1Cc1ccccc1,z-score,[1],-0.85
same,z-score,[2],1.18
same,z-score,[3],-0.977
same,z-score,[4],-0.695
same,z-score,[5],-1.69
same,z-score,[6],1.09
same,z-score,[7],-0.0708 (inactive)
same,z-score,[8],0.00736
same,z-score,[9],-1.48
same,z-score,[10],0.51 (inactive)
C[C@@H]1CC[C@H]2C(=O)N3[C@@H](CC[C@@H](C)[C@@H]3c3ccc(-c4ccco4)cc3)C(=O)N2[C@H]1c1ccc(-c2ccco2)cc1,z-score,[1],-0.521 and 0.709
same,z-score,[2],0.489 and 0.992
same,z-score,[3],-0.676 and -0.195
same,z-score,[4],-0.372 and -2.15
same,z-score,[5],-0.537 and -1.3
same,z-score,[6],-1.41 and -2.19
same,z-score,[7],-0.996 (inactive) and -0.779 (inactive)
same,z-score,[8],0.299 and -0.414
same,z-score,[9],0.863 and 0.498
same,z-score,[10],-0.244 (inactive) and 1.43 (inactive)
C=CCN(CCCCC)C(=O)C1N(c2c(Cl)cccc2CO)C(=O)C2C(C(=O)O)C3C=CC21O3 (stereo not given),z-score,[1],0.91 and 0.677
same,z-score,[2],1.58 and 0.498
same,z-score,[3],-0.841 and -0.469
same,z-score,[4],1 and 0.892
same,z-score,[5],-1.09
same,z-score,[6],-0.828 and -1.37
same,z-score,[7],-0.438 (inactive) and -0.55 (inactive)
same,z-score,[8],0.0653 and 0.469
same,z-score,[9],0.223 and 1.03
same,z-score,[10],-1.5 (inactive) and -1.33 (inactive)
COC(=O)C1=C(C)N(Cc2ccccc2)[C@]23O[C@](C(=O)OC)(C(=O)N2[C@@H]1c1ccccc1)[C@H]1CCCC(=O)[C@H]13,z-score,[1],0.144 and -0.51
same,z-score,[2],0.474 and 0.827
same,z-score,[3],-0.336 and -0.818
same,z-score,[4],-3.25 and -1.15
same,z-score,[5],-1.18 and -0.337
same,z-score,[6],0.662 and 0.827
same,z-score,[7],1.33 (inactive) and 0.966 (inactive)
same,z-score,[8],-0.736 and 0.0334
same,z-score,[9],0.291 and -0.342
same,z-score,[10],0.207 (inactive) and -0.277 (inactive)
C=CCN(C(=O)C(c1cccs1)N(C(=O)/C=C\C(=O)O)C(C)(C)CO)c1ccc(OC)cc1 (stereo not given),z-score,[1],3.04 and 1.76
same,z-score,[2],1.09 and 0.718
same,z-score,[3],0.717 and 1.1
same,z-score,[4],1.61 and 1.55
same,z-score,[5],-0.223 and 1.05
same,z-score,[6],1.16 and 0.287
same,z-score,[7],2.24 (inactive) and 0.954 (inactive)
same,z-score,[8],-0.567 and 0.754
same,z-score,[9],0.212 and 0.326
same,z-score,[10],0.579 (inactive) and -0.0357 (inactive)
C[N+](C)(C)CCCCNC(=O)[C@H]1C[C@H]2C(=O)N[C@@H](CCCC[N+](C)(C)C)C(=O)N2[C@H]1c1ccc(O)cc1,z-score,[1],-0.231 and -0.502
same,z-score,[2],-1.46 and 0.308
same,z-score,[3],-0.905 and -1.22
same,z-score,[4],-0.088 and -0.298
same,z-score,[5],-0.598 and -0.804
same,z-score,[6],-0.982 and -1.85
same,z-score,[7],-0.258 (inactive) and -0.841 (inactive)
same,z-score,[8],0.629 and -0.808
same,z-score,[9],-0.588 and -0.423
same,z-score,[10],-0.471 (inactive) and -0.706 (inactive)
CCN1C(=O)[C@H]2[C@H]3[C@H](O)[C@H](O)CC(=NNC(=O)OCc4ccc(OC)cc4)[C@H]3CC[C@H]2C1=O,z-score,[1],0.173
same,z-score,[2],-0.402
same,z-score,[3],1.33
same,z-score,[4],0.436
same,z-score,[5],-0.261
same,z-score,[6],0.385
same,z-score,[7],-0.596 (inactive)
same,z-score,[8],-0.236
same,z-score,[9],-0.00926
same,z-score,[10],-0.947 (inactive)
CC(C)=NOC[C@@H](O)COCc1ccco1,z-score,[1],0.991
same,z-score,[2],-0.611
same,z-score,[3],0.828
same,z-score,[4],0.191
same,z-score,[5],0.313
same,z-score,[6],-0.0938
same,z-score,[7],0.121 (inactive)
same,z-score,[8],0.602
same,z-score,[9],-0.391
same,z-score,[10],-0.736 (inactive)
Cc1ccc(S(=O)(=O)N[C@H]2COC(=O)[C@@H](Cc3ccccc3)NC(=O)[C@@H](C)COC(=O)CC=C[C@@H]2C)cc1,z-score,[1],0.671 and -0.545
same,z-score,[2],-0.433 and 1.08
same,z-score,[3],0.364 and -1.68
same,z-score,[4],-1.13 and 1.05
same,z-score,[5],-0.372 and -0.784
same,z-score,[6],0.0571 and -0.176
same,z-score,[7],-0.517 (inactive) and -0.812 (inactive)
same,z-score,[8],-0.259 and 0.107
same,z-score,[9],0.242 and -1.28
same,z-score,[10],0.0258 (inactive) and 0.392 (inactive)
CO[C@H]1COC(=O)CC=C[C@@H](C)COC(=O)[C@H](CCSC)NC(=O)CC=C[C@@H]1C,z-score,[1],-0.875 and -0.577
same,z-score,[2],0.584 and 0.153
same,z-score,[3],-0.442 and 0.338
same,z-score,[4],0.0739 and -0.242
same,z-score,[5],-0.858 and 0.708
same,z-score,[6],0.755 and 0.535
same,z-score,[7],-0.153 (inactive) and 0.157 (inactive)
same,z-score,[8],-0.688 and 0.358
same,z-score,[9],0.588 and 1.85
same,z-score,[10],-0.8 (inactive) and 0.705 (inactive)
COc1ccc(-c2ccc3c(n2)CCCN3CC(O)CN2CCCc3nc(-c4ccc(Br)cc4)ccc32)cc1 (stereo not given),z-score,[1],0.261 and -0.331
same,z-score,[2],0.163 and 0.196
same,z-score,[3],-0.0242 and 0.0285
same,z-score,[4],-2.63 and -0.767
same,z-score,[5],-0.393 and -0.48
same,z-score,[6],0.219 and -1.61
same,z-score,[7],-0.136 (inactive) and -0.88 (inactive)
same,z-score,[8],0.553 and 0.817
same,z-score,[9],0.0404 and -0.331
same,z-score,[10],-0.23 (inactive) and 0.169 (inactive)
C=CCN(C(=O)C(c1cccs1)N(C(=O)/C=C\C(=O)O)C(C)(C)CO)C(C)(C)C (stereo not given),z-score,[1],0.923 and 0.435
same,z-score,[2],0.373 and 0.179
same,z-score,[3],1.24 and 1.74
same,z-score,[4],0.151 and 1.58
same,z-score,[5],-0.161 and 0.234
same,z-score,[6],1.04 and 1.38
same,z-score,[7],0.19 (inactive) and 0.713 (inactive)
same,z-score,[8],-0.82 and 0.0107
same,z-score,[9],0.0872 and 0.0595
same,z-score,[10],-0.465 (inactive) and -0.596 (inactive)
CCOC(=O)NN=C1C[C@@H](O)[C@@H](O)[C@@H]2[C@@H]3C(=O)N(Cc4ccccc4)C(=O)[C@@H]3CC[C@@H]12,z-score,[1],-0.226
same,z-score,[2],-0.0135
same,z-score,[3],-1.29
same,z-score,[4],0.599
same,z-score,[5],-0.461
same,z-score,[6],0.548
same,z-score,[7],0.152 (inactive)
same,z-score,[8],0.387
same,z-score,[9],-0.979
same,z-score,[10],0.0002 (inactive)

# From PubChem BioAssay
